Experimental findings from PubChem BioAssay AID488984 (The Scripps Research Institute Molecular Screening Center, 2010) are described below.

The source made the active and inactive calls. Cut-off read from the data, not from the text of the source: active = inhibition above about 55%; inactive = the rest.

The assay has as its system SARS coronavirus 3C-like protease (3CLpro, nsp5). The assay can be described thus: blockers of SARS 3CLpro activity – biochemical, fluorescence, set 2, late-stage follow-up (AID 488984). The conditions noted are these: recombinant 3CLpro, fluorogenic peptide cleavage; at 100 µM; active compounds read high.
Take `CC(C)(C)NC(=O)C(c1ccsc1)N(C(=O)c1ccc(C#N)cc1)c1ccc(C(C)(C)C)cc1` (centres undefined): the inhibition is 22.7% (inactive).

In the case of `CC(C)C(=O)Nc1ccc(N(C(=O)Cn2nnc3ccccc32)C(C(=O)NC(C)(C)C)c2ccsc2)cc1` (centres undefined), the inhibition was 96.7% (active).

For `CC(C)(C)NC(=O)C(c1cccnc1)N(C(=O)c1n[nH]c2ccccc12)C1CC1` (centres undefined), the inhibition was 9.27% (inactive).

In the case of `CC(C)(C)NC(=O)C(c1ccsc1)N(C(=O)Cc1c[nH]c2ccccc12)c1ccc(OCF)cc1` (centres undefined), the inhibition is 35.6% (inactive).

Regarding `CC(C)(C)NC(=O)C(c1cccnc1)N(C(=O)Cc1c[nH]c2ccccc12)C1CC1` (centres undefined), the inhibition is 8.97% (inactive).

As for `CC(C)(C)NC(=O)C(c1ccsc1)N(C(=O)Cc1cccnc1)c1ccc(F)cc1` (centres undefined), the inhibition is 19% (inactive).

Take `CC(C)(C)NC(=O)C(c1ccsc1)N(C(=O)Cc1c[nH]c2ccccc12)c1ccc(C(C)(C)C)cc1` (centres undefined): the inhibition was 26.3% (inactive).

Turning to `CC(C)(C)NC(=O)C(c1ccsc1)N(C(=O)Cn1nnc2ccccc21)c1ccc(C(C)(C)C)cc1` (centres undefined), the inhibition is 2.8% (inactive).

Regarding `CC(C)(C)NC(=O)C(c1ccsc1)N(C(=O)c1cccc2c1CCCC2)C1CC1` (centres undefined), the inhibition is 34.6% (inactive).

For the compound `CC(C)(C)NC(=O)C(c1cccnc1)N(C(=O)c1ccc(C(F)(F)F)nc1)c1ccc(OCF)cc1` (centres undefined), the inhibition was 13.7% (inactive).

As to `CC(C)c1ccc(N(C(=O)c2ccc(C(F)(F)F)nc2)C(C(=O)NC(C)(C)C)c2cccnc2)cc1` (centres undefined), the inhibition was -15.3% (inactive).

Regarding `CC(C)c1ccc(N(C(=O)Cc2cccnc2)C(C(=O)NC(C)(C)C)c2ccsc2)cc1` (centres undefined), the inhibition is 7.95% (inactive).

Consider `CC(C)C(=O)Nc1ccc(N(C(=O)Cn2cnc3ccccc32)C(C(=O)NC(C)(C)C)c2ccsc2)cc1` (centres undefined), for which the inhibition was 59.8% (active).

For `CC(C)(C)NC(=O)C(c1ccsc1)N(C(=O)Cc1cccc2ccccc12)c1ccc(C(C)(C)C)cc1` (centres undefined), the inhibition is 22.3% (inactive).

In the case of `CC(C)(C)NC(=O)C(c1ccsc1)N(C(=O)c1ccc(C(F)(F)F)nc1)C1CC1` (centres undefined), the inhibition was 11.3% (inactive).

Regarding `CC(C)(C)NC(=O)C(c1ccsc1)N(C(=O)c1ccco1)c1ccc(OC(F)F)cc1` (centres undefined), the inhibition was 25.9% (inactive).

Take `CC(C)(C)NC(=O)C(c1cccnc1)N(C(=O)c1ccc(C#N)cc1)c1ccc(OCF)cc1` (centres undefined): the inhibition was -7.47% (inactive).

`CC(C)(C)NC(=O)C(c1ccsc1)N(C(=O)Cc1cccnc1)c1ccc(OCF)cc1` (centres undefined): the inhibition was 56.1% (active).

On to `CCC(=O)Nc1ccc(N(C(=O)Cn2cnc3ccccc32)C(C(=O)NC(C)(C)C)c2ccsc2)cc1` (centres undefined), for which the inhibition is 61.1% (active).

In the case of `CC(C)(C)NC(=O)C(c1cccnc1)N(C(=O)c1n[nH]c2ccccc12)c1ccc(OC(F)F)cc1` (centres undefined), the inhibition was 24.6% (inactive).

As to `CC(C)(C)NC(=O)C(c1ccsc1)N(C(=O)Cn1nnc2ccccc21)c1ccc(NS(C)(=O)=O)cc1` (centres undefined), the inhibition was 89.5% (active).

For the compound `CC(C)c1ccc(N(C(=O)c2cccc3c2CCCC3)C(C(=O)NC(C)(C)C)c2ccsc2)cc1` (centres undefined), the inhibition is 7.39% (inactive).

Regarding `CC(C)(C)NC(=O)C(c1cccnc1)N(C(=O)c1ccco1)C1CC1` (centres undefined), the inhibition was -1.64% (inactive).

For the compound `Cc1nccn1CC(=O)N(c1ccc(NS(C)(=O)=O)cc1)C(C(=O)NC(C)(C)C)c1ccsc1` (centres undefined), the inhibition is 0.44% (inactive).

With `CC(C)(C)NC(=O)C(c1cccnc1)N(C(=O)Cc1cccnc1)c1ccc(OCF)cc1` (centres undefined), the inhibition is 18.7% (inactive).

Regarding `CC(C)(C)NC(=O)C(c1ccsc1)N(C(=O)c1ccc(C#N)cc1)c1ccc(OCF)cc1` (centres undefined), the inhibition was 17.8% (inactive).

For the compound `CC(C)(C)NC(=O)C(c1ccsc1)N(C(=O)c1cccc2c1CCCC2)c1ccc(F)cc1` (centres undefined), the inhibition was 14.4% (inactive).

As to `CC(C)(C)NC(=O)C(c1ccsc1)N(C(=O)Cc1cccc2ccccc12)C1CC1` (centres undefined), the inhibition was 16.5% (inactive).

For `CC(C)(C)NC(=O)C(c1ccsc1)N(C(=O)Cn1nnc2ccccc21)c1ccc(N)cc1` (centres undefined), the inhibition was 74.8% (active).

With `CC(C)c1ccc(N(C(=O)c2ccco2)C(C(=O)NC(C)(C)C)c2ccsc2)cc1` (centres undefined), the inhibition was 6.57% (inactive).

With `Cc1nccn1CC(=O)N(c1ccc(NC(=O)C(C)C)cc1)C(C(=O)NC(C)(C)C)c1ccsc1` (centres undefined), the inhibition was 7.94% (inactive).

Take `CC(C)(C)NC(=O)C(c1cccnc1)N(C(=O)c1ccco1)c1ccc(OC(F)F)cc1` (centres undefined): the inhibition is 45.5% (inactive).

For the compound `CC(C)(C)NC(=O)C(c1cccnc1)N(C(=O)Cc1c[nH]c2ccccc12)c1ccc(C(C)(C)C)cc1` (centres undefined), the inhibition is 30.6% (inactive).

`CC(C)(C)NC(=O)C(c1cccnc1)N(C(=O)Cc1c[nH]c2ccccc12)c1ccc(OCF)cc1` (centres undefined): the inhibition is 11.5% (inactive).

As a reminder, the inhibition is the relative decrease from the control value, in per cent.
